Activity calls are given as the source filed them. Unless noted, no rule for the calls is given here.
Columns and labels:
[1] = resazurin metabolic signal in HepG2 cells – cell-based, resazurin fluorescence, 24 h, PK04 Diversity Set, profiling panel (AID 1172); details: HepG2 viability, higher = more signal; also: test concentration not given here
[2] = budding yeast growth changes without added modifier – OD600, strain BY4716, 24 h, basal condition, primary screen (AID 1173); details: S. cerevisiae BY4716 growth, OD600, 24 h; higher = more signal, called active from +8 up or from −8 down
[3] = viability profiling in MM1S myeloma cells – cell-based, resazurin fluorescence, basal, 24 h, PK04 Diversity Set, profiling panel (AID 1174); details: higher = more signal, called active from +8 up or from −8 down;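 also: MM1S multiple myeloma cell line; test concentration not given here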
[4] = target: Dihydroorotate dehydrogenase (quinone), mitochondrial (Plasmodium falciparum (isolate 3D7)) (UniProt Q08210); experiment: inhibition of P. falciparum DHODH – biochemical, C-terminal His tag, absorbance 600 nm, primary screen (AID 1175); details: PfDHODH enzyme, DCIP absorbance 600 nm; higher = more signal, called active from +8 up or from −8 down;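 also: recombinant parasite enzyme with a five histidine tag at its C terminus; test concentration not given here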
Chain of Dihydroorotate dehydrogenase (quinone), mitochondrial (Plasmodium falciparum (isolate 3D7)) (Q08210 whole entry, looked up): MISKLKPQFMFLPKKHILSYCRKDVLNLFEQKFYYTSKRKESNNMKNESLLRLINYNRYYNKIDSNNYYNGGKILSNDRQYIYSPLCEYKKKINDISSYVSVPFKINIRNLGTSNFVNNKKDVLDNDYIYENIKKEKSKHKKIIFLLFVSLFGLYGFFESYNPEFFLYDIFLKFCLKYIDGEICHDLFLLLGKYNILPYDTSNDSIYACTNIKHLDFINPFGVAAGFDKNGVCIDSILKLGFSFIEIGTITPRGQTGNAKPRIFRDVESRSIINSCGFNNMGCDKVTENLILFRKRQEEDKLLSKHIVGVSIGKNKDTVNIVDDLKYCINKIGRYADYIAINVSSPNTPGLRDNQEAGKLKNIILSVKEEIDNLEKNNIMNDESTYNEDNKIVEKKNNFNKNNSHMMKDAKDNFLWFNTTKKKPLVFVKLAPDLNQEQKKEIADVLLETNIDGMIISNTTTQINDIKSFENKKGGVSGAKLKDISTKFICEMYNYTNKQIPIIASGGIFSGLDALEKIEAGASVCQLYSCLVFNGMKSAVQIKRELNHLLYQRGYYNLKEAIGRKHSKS

[5] = inhibition of PAO1 biofilm formation – strain PAO1, LB-PBS medium, absorbance 600 nm, primary screen (AID 1176); also: test concentration not given here; details: P. aeruginosa PAO1 growth/biofilm, A600, 12 h; higher = more signal
[6] = growth modulation of vineyard yeast isolate – strain RM11-1a, OD600, basal, 24 h, primary screen (AID 1177);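 also: cultures grown under basal conditions with no added stressor; test concentration not given here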; details: S. cerevisiae RM11-1a growth, OD600, 24 h; higher = more signal, called active from +8 up or from −8 down
[7] = growth of efflux-deficient E. coli DRC39 – strain DRC39, OD650, 24 h, E. coli filamentation inducers, primary screen (AID 1178);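 also: growth measured as culture turbidity by optical density at 650 nm; test concentration not given here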; details: E. coli DRC39 acrAB, higher = more signal, called active from +8 up or from −8 down
[8] = growth of efflux-deficient E. coli DRC39 – strain DRC39, OD650, 48 h, E. coli filamentation inducers, primary screen (AID 1179);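 also: screen aims at cell division blockers that make cells filament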; details: E. coli DRC39 delta-acrAB growth, higher = more signal, called active from +8 up or from −8 down
[9] = viability profiling in RPMI8226 myeloma cells – cell-based, resazurin fluorescence, basal, 24 h, PK04 Diversity Set, profiling panel (AID 1180); details: higher = more signal;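 also: RPMI8826 multiple myeloma cell line at 5000 cells per well; test concentration not given here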
[10] = target: E3 ubiquitin-protein ligase XIAP (Homo sapiens) (UniProt P98170); experiment: small molecules binding XIAP protein – biophysical, small-molecule microarray, fluorescence 635 nm, primary screen (AID 1181); details: higher = more signal;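 also: score merges 667 nm emission and signal to noise over triplicate slides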
Chain of E3 ubiquitin-protein ligase XIAP (Homo sapiens) (P98170 whole entry, looked up): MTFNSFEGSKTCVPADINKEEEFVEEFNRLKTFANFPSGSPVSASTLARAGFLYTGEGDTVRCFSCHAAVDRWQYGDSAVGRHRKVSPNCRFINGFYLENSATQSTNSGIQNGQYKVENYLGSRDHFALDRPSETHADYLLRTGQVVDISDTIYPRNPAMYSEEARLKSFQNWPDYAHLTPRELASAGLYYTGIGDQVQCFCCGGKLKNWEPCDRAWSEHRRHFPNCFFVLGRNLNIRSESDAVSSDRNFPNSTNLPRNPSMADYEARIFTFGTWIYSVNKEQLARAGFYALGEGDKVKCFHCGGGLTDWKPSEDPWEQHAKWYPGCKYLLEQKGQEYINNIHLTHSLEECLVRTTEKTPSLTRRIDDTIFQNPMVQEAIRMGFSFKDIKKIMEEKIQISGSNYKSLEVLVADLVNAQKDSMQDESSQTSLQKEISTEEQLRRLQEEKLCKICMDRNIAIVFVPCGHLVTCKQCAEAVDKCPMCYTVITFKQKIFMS

| Structure (SMILES) | z-score [1] | z-score [2] | z-score [3] | composite z-score [4] | z-score [5] | z-score [6] | z-score [7] | z-score [8] | z-score [9] | composite z-score [10] |
| --- | --- | --- | --- | --- | --- | --- | --- | --- | --- | --- |
| C#CCN1[C@@H](Cc2ccc(O)cc2)C(=O)O[C@H](Cc2ccccc2)[C@@H]1/C=C/C1CC1 | -1.9 | -2.19 (inactive) | -1.08 (inactive) | -0.652 (inactive) | -0.353 (inactive) | 0.168 (inactive) | 0.75 (inactive) | 0.665 (inactive) | -1.21 | 0.0664 |
| CO[C@H]1O[C@H](CO)[C@@H](OC(=O)Nc2cccc(F)c2)[C@H](OC(=O)Nc2ccccc2)[C@H]1OC(=O)Nc1ccccc1 | -2.71 | 0.311 (inactive) | -4.75 (inactive) | -0.599 (inactive) | -0.261 (inactive) | 1.77 (inactive) | 1.11 (inactive) | 0.194 (inactive) | -4.5 | 0.072 |
| NCCCCCNC(=O)[C@H]1C[C@H]2C(=O)N3CCC[C@H]3C(=O)N2[C@H]1c1ccc(O)cc1 | -0.0962 | -0.0403 (inactive) | -0.225 (inactive) | -0.572 (inactive) | 0.174 (inactive) | -0.835 (inactive) | -0.363 (inactive) | -0.39 (inactive) | -0.485 | 0.247 |
| O=C(O)C1N=C(c2ccc(OCCCO)cc2)N(c2ccccc2)O1 (stereo not given) | -0.0554 | 0.0427 (inactive) | -0.258 (inactive) | -0.928 (inactive) | -0.469 (inactive) | 0.0613 (inactive) | -0.351 (inactive) | 0.46 (inactive) | -0.219 | -0.22 |
| C=CCN1Cc2ccccc2[C@@H]2OC(c3ccc(OCCCO)cc3)=N[C@]2(CCS(=O)(=O)c2ccccc2)C1=O | 0.277 | 1.28 (inactive) | -0.751 (inactive) | 0.651 (inactive) | 1.4 (inactive) | 1.38 (inactive) | 0.61 (inactive) | 0.713 (inactive) | -0.764 | -0.123 |
| O=C1C2C=CC(C(O)c3ccc(-c4ccccc4)s3)N(Nc3ccccc3)C2C(=O)N1c1ccccc1 (stereo not given) | 0.809 | -2.18 (inactive) | -0.171 (inactive) | 0.569 (inactive) | 0.282 (inactive) | 0.119 (inactive) | -0.172 (inactive) | 0.7 (inactive) | 0.428 | 0.59 |
| C=C(CCCC)/C(=C/C[C@@H](OC(C)=O)c1cccc(OCCO)c1)c1cnc2ccccc2c1 | -0.256 | -0.236 (inactive) | -0.657 (inactive) | -3.06 (inactive) | 0.108 (inactive) | 0.647 (inactive) | 0.309 (inactive) | -0.132 (inactive) | 0.418 | -0.173 |
| O=C(NCCN1CCOCC1)[C@@H]1c2ccccc2C(=O)N(Cc2cc(C(F)(F)F)cc(C(F)(F)F)c2)[C@H]1c1ccc(CO)cc1 | -0.731 | 0.164 (inactive) | 0.0896 (inactive) | 0.434 (inactive) | 0.224 (inactive) | 0.842 (inactive) | 1.06 (inactive) | 0.321 (inactive) | 0.0838 | -0.242 |
| O=C1NC(=O)C2C1C=CC(C(O)C=Cc1ccc([N+](=O)[O-])cc1)N2Nc1ccc(Cl)cc1Cl (stereo not given) | -1.22 | -6.66 (inactive) | -1.19 (inactive) | 0.139 (inactive) | 0.807 (inactive) | 0.379 (inactive) | 0.178 (inactive) | -1.04 (inactive) | -0.615 | -0.197 |
| O=C1C2C=CC(C(O)c3ccc4c(c3)OCO4)N(Nc3ccc([N+](=O)[O-])cc3)C2C(=O)N1c1ccccc1 (stereo not given) | -0.415 | -0.13 (inactive) | -0.104 (inactive) | -1.46 (inactive) | 0.0641 (inactive) | -0.729 (inactive) | -1.15 (inactive) | -0.411 (inactive) | -0.56 | 0.191 |
| [N-]=[N+]=Nc1ccccc1C[C@]1(C(=O)NCC(O)CO)N=C(c2ccc(OCCCO)cc2)O[C@H]1c1ccccc1 (stereo not given in full) | -0.577 | -1.23 (inactive) | -0.62 (inactive) | 0.986 (inactive) | 1.13 (inactive) | 2 (inactive) | -0.283 (inactive) | -0.949 (inactive) | -1 | -0.0525 |
| Cc1ccc(S[C@]2(C(=O)O)CC(=O)N(Cc3ccccc3C(F)(F)F)[C@@H]2c2ccc(CO)cc2I)cc1 | 0.484 | -5.47 (inactive) | -2.29 (inactive) | -0.358 (inactive) | 0.304 (inactive) | -1.22 (inactive) | 0.0985 (inactive) | -0.367 (inactive) | -1.78 | -0.0076 |
| COC(=O)[C@@]1(Cc2ccc(F)cc2)[C@H]2c3cc(C(=O)N(C)C)n(Cc4ccc(C)o4)c3C[C@H]2CN1C(=O)c1ccccc1 | -0.0869 | 0.241 (inactive) | 0.003 (inactive) | -0.631 (inactive) | 0.467 (inactive) | -0.0282 (inactive) | -0.359 (inactive) | -0.192 (inactive) | -0.0803 | 1.87 |
| NC(=O)N1C(=O)C2C(C1=O)C1C=C(CCCO)C2C(C2CC2)N1Cc1cc2c(cc1Br)OCO2 (stereo not given) | -0.437 | -1.85 (inactive) | -0.264 (inactive) | -0.659 (inactive) | -0.778 (inactive) | -0.492 (inactive) | -0.298 (inactive) | -0.562 (inactive) | -0.46 | 0.0479 |
| O=C1C2C=CC(C(O)c3c(F)cccc3Cl)N(Nc3ccccc3F)C2C(=O)N1c1ccccc1 (stereo not given) | -0.269 | -0.796 (inactive) | -0.819 (inactive) | -0.303 (inactive) | 0.447 (inactive) | 0.824 (inactive) | -0.0281 (inactive) | 0.729 (inactive) | -0.144 | -0.0749 |
| [N-]=[N+]=Nc1ccccc1C[C@]1(C(=O)NCc2ccccc2)N=C(c2ccc(OCCCO)cc2)O[C@H]1c1ccccc1N=[N+]=[N-] | -1.17 | 0.371 (inactive) | -3.49 (inactive) | 0.535 (inactive) | 1.13 (inactive) | 0.879 (inactive) | -0.377 (inactive) | -0.0802 (inactive) | -2.83 | 0.0097 |
| COc1ccc(NN2C(C(O)c3ccc(N(C)C)cc3)C=CC3C(=O)N(C4CCCCC4)C(=O)C32)cc1 (stereo not given) | 0.252 | -0.796 (inactive) | -0.0447 (inactive) | 0.128 (inactive) | 0.862 (inactive) | -0.0156 (inactive) | -0.723 (inactive) | -0.224 (inactive) | -1 | 0.17 |
| COC(=O)C[C@H]1O[C@@H](CCc2ccccc2)[C@@H](C)[C@@H]1[Si](C)(C)c1ccc(OC)cc1 | 0.294 | -0.938 (inactive) | -0.229 (inactive) | 0.656 (inactive) | -0.529 (inactive) | 0.725 (inactive) | -0.0089 (inactive) | -1.12 (inactive) | -0.206 | 0.152 |
| O=C1O[C@H](c2ccccc2)[C@H](c2ccccc2)N2[C@H]1[C@@H](C(=O)NC[C@H](O)c1ccccc1)[C@]1(C(=O)Nc3ccccc31)[C@H]2c1ccc(O)cc1 | -1 | 0.0934 (inactive) | -1.16 (inactive) | 0.668 (inactive) | 0.346 (inactive) | 1.46 (inactive) | 0.759 (inactive) | 0.315 (inactive) | -2.77 | 0.166 |
| COc1ccc(C(=O)Nc2ccc(CN3C(=O)[C@]4(O[C@H](CC(=O)N5CCC[C@H]5CO)[C@@H]([Si](C)(C)c5ccc(OC)cc5)[C@@H]4C)c4ccccc43)cc2)cc1 | -1.79 | 0.082 (inactive) | -2.05 (inactive) | -2.56 (inactive) | 0.0245 (inactive) | 0.557 (inactive) | -0.0895 (inactive) | -0.381 (inactive) | -4.49 | -0.361 |
| C=CCOC(=O)[C@H]1[C@@H]2C(=O)O[C@@H](c3ccccc3)[C@@H](c3ccccc3)N2[C@@H](c2ccc(OCCOC(=O)[C@H]3C[C@H]4C(=O)N[C@@H](CCCCN(C)C)C(=O)N4[C@H]3c3cccc(OCCO)c3)cc2)[C@]12C(=O)Nc1ccc(I)cc12 | -0.0574 | 0.626 (inactive) | -0.865 (inactive) | 1.71 (inactive) | 0.808 (inactive) | 1.75 (inactive) | -0.548 (inactive) | -1.02 (inactive) | -0.316 | 0.194 |
| COc1cc2c(cc1O)C(c1cccs1)N(Cc1cccc(OC(F)(F)F)c1)CC2 (stereo not given) | -0.688 | -3.07 (inactive) | -1.11 (inactive) | -4.69 (inactive) | -0.0623 (inactive) | -0.728 (inactive) | -0.0378 (inactive) | 1.14 (inactive) | -1.93 | 0.171 |
| [N-]=[N+]=Nc1ccccc1C[C@@]1(C(=O)N2CCCCC2)N=C(c2ccc(OCCCO)cc2)O[C@@H]1c1ccccc1 | 1.9 | -2.84 (inactive) | -0.351 (inactive) | 0.496 (inactive) | 3.16 (inactive) | 0.076 (inactive) | 1.38 (inactive) | 0.887 (inactive) | -0.0538 | -0.236 |
| COC(=O)[C@@]1(Cc2ccc(OC)cc2)[C@H]2c3cc(C(=O)N4CCCC4)n(CCSCCO)c3C[C@H]2CN1C(=O)c1ccccc1 | 0.353 | 1.6 (inactive) | 0.129 (inactive) | -0.0408 (inactive) | 0.923 (inactive) | 1.47 (inactive) | -1.18 (inactive) | -0.739 (inactive) | -1.3 | 0.187 |
| COCCOC(=O)N1C(=O)[C@@]2(c3cc(C#CC4=CCCCC4)ccc31)[C@H](C(N)=O)[C@H]1C(=O)O[C@H](c3ccccc3)[C@H](c3ccccc3)N1[C@@H]2c1ccc(O)cc1 | -0.495 | -0.268 (inactive) | -2.03 (inactive) | -1.37 (inactive) | 1.37 (inactive) | -1.07 (inactive) | 0.273 (inactive) | 1.03 (inactive) | -4.15 | -0.223 |
| COC(=O)[C@@]1(Cc2ccc(OC)cc2)[C@H]2c3cc(C(=O)N(C)C)n(Cc4ccc(C(F)(F)F)nc4)c3C[C@H]2CN1C(=O)c1ccccc1 | 0.133 | 0.794 (inactive) | -0.312 (inactive) | -0.224 (inactive) | -0.0019 (inactive) | 0.44 (inactive) | -0.22 (inactive) | -0.18 (inactive) | 0.27 | 0.333 |
